Only a selection was taken, and hits are over-represented in it overall.
IDE exosite inh = exo-site inhibitors of human IDE, primary screen, biochemical, fluorescence anisotropy, probe displacement. 17,000 tested, 6.3% active. purified IDE, FL-6b probe fluorescence polarization; hits give low values. z-score at 20 µM. AID 1259349, 2017;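 active = z-score of -3 or lower, meaning strong loss of probe binding signal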;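 also: His-tagged human IDE residues 42-1019 made in E. coli with 30 nM FL-6b probe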
Active calls of the source: *.

SMILES	IDE exosite inh
O=C(c1ccncc1)N1CC(=O)N2[C@H](C1)[C@@H](c1ccc(-c3cccnc3)cc1)[C@@H]2CO	-3.21*
COc1cccc(-c2ccc([C@@H]3[C@H](CO)N4CCCCN(S(=O)(=O)c5cccs5)C[C@@H]34)cc2)c1	-6.05*
COc1cccc(-c2ccc([C@H]3[C@@H](CO)N4CCCCN(Cc5cncnc5)C[C@H]34)cc2)c1	-6.61*
COc1ccc(C#Cc2ccc([C@H]3[C@H]4CN(C(=O)C5CCOCC5)CC(=O)N4[C@H]3CO)cc2)cc1	-0.0647
N#C[C@@H]1[C@H](c2ccc(C#Cc3ccc(F)cc3)cc2)[C@@H](CO)N1C(=O)C1CC1	4.93
CN1c2ccc(C3=CCCCC3)cc2[C@@H]2[C@@H](CCN2C(=O)c2ccccc2F)[C@@H]1CO	1.59
O=C(Nc1cc(F)ccc1F)N1CCCCN2[C@H](CO)[C@@H](c3ccc(-c4cccnc4)cc3)[C@H]2C1	3.48
CC(C)NC(=O)N1CC(=O)N2[C@H](CO)[C@H](c3ccc(C#CCN(C)C)cc3)[C@H]2C1	4.04
CC(C)NC(=O)N1CCCCN2[C@@H](CO)[C@H](c3ccc(C#Cc4ccccc4F)cc3)[C@@H]2C1	-12.7*
CCCNC[C@H]1[C@@H](c2ccc(C3=CCCCC3)cc2)[C@@H](CO)N1C(=O)C1CCC1	-1.34
CCCNC(=O)N1CC2(CN(C(=O)CN(C)C)C2)c2c(n(C)c3cc(OC)ccc23)[C@@H]1CO	0.00769
CC(C)C#Cc1ccc([C@@H]2[C@@H](CO)N(C(=O)c3cccc(F)c3)[C@H]2C#N)cc1	-0.391
CN(C)CC(=O)N1[C@@H](C#N)[C@H](c2ccc(-c3ccc(C(=O)N(C)C)cc3)cc2)[C@@H]1CO	4.3
C[C@H]1CN([C@@H](C)CO)C(=O)c2cc(-c3ccc(F)cc3)cnc2O[C@H]1CN(C)S(C)(=O)=O	-0.669
CC(C)(C)[S@](=O)N1Cc2cc(C(=O)NCCN3CCCC3)nc(-c3cccc(-c4ccc(C#N)cc4)c3)c2[C@@H]1CCO	-0.524
CN(C)C(=O)c1cccc(-c2ccc([C@@H]3[C@@H](CO)N4C(=O)CN(C(=O)C5CC5)C[C@H]34)cc2)c1	2.22
CN(C)C(=O)c1ccc(-c2ccc([C@@H]3[C@@H](CO)N4CCCCN(CCC(F)(F)F)C[C@@H]34)cc2)cc1	0.751
COCC#Cc1ccc([C@H]2[C@@H](CO)N3C(=O)CN(C(=O)C4CCOCC4)C[C@@H]23)cc1	1.16
C/C=C/c1ccc([C@H]2[C@@H](C#N)N(C(=O)Cc3ccccn3)[C@H]2CO)cc1	-2.01
O=C(C1CCOCC1)N1CC(=O)N2[C@H](C1)[C@H](c1ccc(C#Cc3cccc(F)c3)cc1)[C@@H]2CO	-8.44*
C[C@@H]1CN([C@H](C)CO)C(=O)c2c(c3ccccc3n2C)-c2ccccc2CO[C@@H]1CN(C)C(=O)[C@H](Cc1ccccc1)N(C)C	0.198
COc1cccc(NC(=O)Nc2ccc3c(c2)C(=O)N(C)C[C@@H](OC)[C@@H](C)CN[C@@H](C)CO3)c1	-0.138
C[C@@H](O)C#Cc1ccc([C@@H]2[C@@H](CO)N3CCCCN(C(=O)c4ccncc4)C[C@@H]23)cc1	2.82
N#C[C@H]1[C@@H](c2ccc(-c3cccc(F)c3)cc2)[C@H](CO)N1c1nc(-c2ccccc2)cs1	-2.57
COc1ccccc1C#Cc1ccc([C@@H]2[C@H]3CN(CCC(F)(F)F)CCCCN3[C@H]2CO)cc1	-7.78*
SMILES	IDE exosite inh
CN(C)C(=O)c1cccc(-c2ccc([C@@H]3[C@@H](CO)N4CCCCN(CC5CCOCC5)C[C@@H]34)cc2)c1	1.09
O=C(CN1CCOCC1)N1CCCCN2[C@H](C1)[C@H](c1ccc(-c3ccccc3)cc1)[C@@H]2CO	0.9
COc1cccc(-c2ccc([C@H]3[C@H](CO)N4C(=O)CN(C(=O)C5CC5)C[C@@H]34)cc2)c1	-7.5*
Cc1ccccc1-c1ccc([C@H]2[C@H]3CN(C(=O)c4cccnc4)CCCCN3[C@H]2CO)cc1	0.895
COCC(=O)N1CCCCN2[C@@H](CO)[C@H](c3ccc(-c4ccc(C)cc4)cc3)[C@@H]2C1	2.35
O=C(Nc1cc(F)ccc1F)N[C@H]1CC[C@H](CC(=O)N2CCc3ccccc3C2)O[C@@H]1CO	2.03
O=C(CN1CCOCC1)N1CCCCN2[C@H](CO)[C@H](c3ccc(/C=C/c4ccccc4)cc3)[C@H]2C1	-2.94
C[C@@H]1CN([C@H](C)CO)C(=O)CCCn2nncc2CO[C@H]1CN(C)Cc1ccc(C(=O)Nc2ccccc2N)cc1	-0.164
O=C(Nc1ccccc1F)N1[C@@H]2CNC[C@H]1C2c1ccc(-c2ccccc2)cc1 (stereo not given in full)	2.99
CO[C@H]1CN(C)C(=O)c2cc(NC(=O)c3ccc(Oc4ccccc4)cc3)ccc2OC[C@@H](C)NC[C@@H]1C	-13.2*
CCCNC(=O)N1[C@H](C#N)[C@H](c2ccccc2C2=CCCCC2)[C@@H]1CO	0.0636
O=C(CN1CCOCC1)N1CC(=O)N2[C@H](CO)[C@@H](c3ccc(-c4cccc(F)c4)cc3)[C@H]2C1	1.21
COCC(=O)N1CCCCN2[C@H](C1)[C@H](c1ccc(C#Cc3ccccc3)cc1)[C@@H]2CO	-9.96*
C/C=C/c1ccc([C@H]2[C@@H](CO)N3C(=O)CN(C(=O)Nc4ccc(OC)cc4)C[C@H]23)cc1	-0.546
C[C@H]1CC(=O)NCC/C=C\C[C@@H](c2cccc(Cl)c2)NC1=O	-0.247
O=C(C[C@@H]1CC[C@H](NS(=O)(=O)c2ccccc2F)[C@@H](CO)O1)NCCCN1CCOCC1	1.72
OC[C@H]1[C@H](c2ccc(-c3ccccc3F)cc2)[C@@H]2CN(Cc3cncnc3)CCCCN12	2.23
COc1cccc(S(=O)(=O)N2CCCCN3[C@H](CO)[C@H](c4ccc(-c5ccccc5)cc4)[C@H]3C2)c1	2.4
Cc1ccccc1S(=O)(=O)N1CCCCN2[C@H](C1)[C@@H](c1ccc(-c3cccnc3)cc1)[C@@H]2CO	-3.02*
N#C[C@@H]1[C@@H](c2ccc(C#Cc3ccccc3F)cc2)[C@H](CO)N1C(=O)c1cccnc1	-2.45
O=C(Nc1ccccc1)N1CC(=O)N2[C@H](C1)[C@@H](c1ccc(C#CC3CC3)cc1)[C@@H]2CO	1.07
CO[C@@H](CN(C)C(=O)c1cnccn1)[C@H](C)CN([C@@H](C)CO)S(=O)(=O)c1ccccc1	0.23
CN1C(=O)c2cc(NC(=O)Nc3ccccc3Cl)ccc2OC[C@H]2O[C@H](CC(=O)NCCCN3CCOCC3)CC[C@@H]21	-14.2*
O=C(C[C@H]1CC[C@@H]2[C@H](COC[C@H](O)CN2CCC(F)(F)F)O1)NCc1ccc2c(c1)OCO2	2
C[C@@H]1CN([C@H](C)CO)C(=O)CCCn2nncc2CO[C@@H]1CN(C)S(=O)(=O)c1cn(C)cn1	-1.09
SMILES	IDE exosite inh
O=C(CN1CCOCC1)N1CCCCN2[C@H](CO)[C@H](c3ccc(C#Cc4ccccc4)cc3)[C@@H]2C1	-12.9*
COc1ccccc1C(=O)Nc1ccc2c(c1)C(=O)N(C)C[C@@H](OC)[C@@H](C)CN(C(C)=O)[C@@H](C)CO2	1.33
O=C(Nc1cccc(F)c1)N1CC(=O)N2[C@H](CO)[C@@H](c3ccc(-c4cccc(F)c4)cc3)[C@@H]2C1	-2.57
O=C(c1cnccn1)N1CC(=O)N2[C@H](CO)[C@H](c3ccc(-c4ccc(F)cc4)cc3)[C@H]2C1	4
OC[C@@H]1[C@H](c2ccc(C3=CCCC3)cc2)[C@H]2CN(Cc3cncnc3)CCCCN12	0.59
CCC(=O)N1CCCCN2[C@H](CO)[C@@H](c3ccc(C#CCOC)cc3)[C@H]2C1	2.83
CCS(=O)(=O)N1CCC2(CC1)CN(C(=O)Nc1c(C)noc1C)[C@@H](CO)c1c2c2ccc(OC)cc2n1C	0.108
C[C@H](O)C#Cc1ccc([C@@H]2[C@@H](CO)N3CCCCN(S(=O)(=O)Cc4ccccc4)C[C@H]23)cc1	2.95
COc1ccccc1C#Cc1ccc([C@H]2[C@@H](CO)N(C(=O)C3CC3)[C@H]2C#N)cc1	-7.54*
